Screening data deposited in PubChem BioAssay by several laboratories.
A selection: hits, their analogues and other compounds. The true share with any hit is near 4.6%.
V-ATPase pHluor: regulators of yeast V-ATPase proton transport; S. cerevisiae, pHLuorin cytosolic pH fluorescence; response, % at 10 µM; actives 0.37% (n = 350,000); AID 504577; in the data active = response mostly above about 7.3%, no sharp cut-off; inactive = mostly below about 5.4%; note: actives read high
PfHsp90 yeast 2: inhibits growth of yeast expressing Plasmodium falciparum Hsp90; actives 0.32% (n = 310,000); S. cerevisiae expressing PfHsp90, BacTiter-Glo ATP, 48 h; yeast lacking PDR1 and PDR3 efflux regulators; AID 504621; inhibition, % at 9.4 µM;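 active = every replicate shows inhibition above about 80%, whatever the replicate mean, limit read from the data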;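 note: 0% = DMSO neutral controls and 100% = 20 µM radicicol positive controls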
tim23-1 inh: growth inhibitors of tim23-1 mutant yeast. S. cerevisiae tim23-1 growth, BacTiter-Glo luminescence, 24 h. inhibition, % at 20 µM. actives 1.3% (n = 330,000);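 active = growth inhibition of the mutant yeast at or above 50%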;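 note: temperature-sensitive mutant grown at 25 °C; plate controls were DMSO-treated mutant yeast for no effect and medium wells lacking yeast for full effect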
tim10-1 inh: growth inhibitors of tim10-1 mutant yeast; actives 2.2% (n = 330,000); inhibition, % at 20 µM; S. cerevisiae tim10-1 ts strain growth, BacTiter-Glo, 24 h; AID 463190;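 active = inhibition of at least 40%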;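 note: mutant grown at 25 °C; 0% = DMSO wells with yeast and 100% = wells holding no yeast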
TIM10 inh: inhibits growth of TIM10 yeast strain; S. cerevisiae TIM10 strain growth, BacTiter-Glo luminescence, 24 h; inhibition, % at 10 µM; actives 1.4% (n = 330,000); AID 463195;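 active = inhibition of 40% or more at the single tested concentration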;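 note: wild-type TIM10 isogenic control strain grown at permissive 25 °C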
SKKanGAS inh: SKKanGAS growth inhibition. actives 1.3% (n = 300,000). S. pyogenes SKKanGAS, kanamycin growth, BacTiter-Glo, 6 h. inhibition, % at 7.5 µM. AID 1662;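 active = mean replicate score, as percent of positive control median, at least 50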;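 note: strain carries kanamycin resistance gene driven by streptokinase promoter and grows in 40 µg/ml kanamycin; loss of luminescence reflects streptokinase promoter inhibition or plain growth inhibition; 0% = median of DMSO wells and 100% = positive control at its reference dose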
tim23-1 confirm: tim23-1 yeast growth inhibition, confirmed | AID 463218 | shares compounds with tim23-1 inh | actives 83% (n = 4,400) | inhibition, % at 20 µM | S. cerevisiae tim23-1 growth, BacTiter-Glo luminescence, 24 h;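 active = inhibition above about 39% in either of two replicate wells at 20 µM, limit read from the data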;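 note: temperature-sensitive tim23-1 mutant grown at 25 °C; 0% = DMSO wells with yeast and 100% = medium wells without yeast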
The depositor's hits bear a star; u = inconclusive; x = no result shown.

SMILES	V-ATPase pHluor	PfHsp90 yeast 2	tim23-1 inh	tim10-1 inh	TIM10 inh	SKKanGAS inh	tim23-1 confirm
COc1ccc(-n2c(C)nc3cc(C(=O)NCc4ccc5c(c4)OCO5)ccc32)cc1	-2.6	-7.9	28.0	17.6	11.9	0.2	x
COc1ccc(N2CCN(C3CCCN(C(=O)CN4CCCC4=O)C3)CC2)cc1 (stereo not drawn)	0.8	-12.5	4.2	6.4	1.2	-1.3	x
CC(C)CN(C(=O)COC(=O)c1ccc2c(c1)OCO2)c1c(N)n(Cc2ccccc2)c(=O)[nH]c1=O	0.2	-7.7	-3.2	-16.3	1.9	2.1	x
O=C(Oc1ccc(O)cc1)C12CC3CC(CC(C3)C1)C2	-0.2	-24.4	63.2*	-19.0	25.3	24.3	65.6*
CCN(CC)C(=O)C1=C(C)N(Cc2ccccc2)C(=O)C(CC(=O)NCc2ccco2)C1 (stereo not drawn)	0.2	x	x	x	x	x	x
Cc1ccc(C(=O)N/N=C/c2cc(Br)ccc2O)cn1	-4.0	11.5	63.0*	-24.8	-40.8	68.6*	51.5*
Cn1c(=O)c(C(=O)NCc2ccccc2)c(O)c2ccccc21	-0.7	3.9	53.7*	-15.7	-1.5	-8.3	26.5
Cc1nc2ccc(NC(=O)c3cccs3)cc2c(=O)n1Cc1ccc(Cl)cc1	-0.3	15.1	62.4*	32.5	33.3	8.9	45.9*
COc1ccccc1Nc1nc(N)nc(CSC(=S)N2CCC(C)CC2)n1	-0.5	6.6	50.1*	39.0	34.6	0.5	36.1
COc1ccc(-c2cn3c(C)c(C(=O)N4CCCc5ccccc54)sc3n2)cc1	3.4	-16.7	53.2*	19.6	-0.4	35.2	58.8*
COc1ccc(NC(=O)c2cc3ccccc3cc2OC)cc1	-4.8	-2.6	50.0*	-26.3	-19.5	17.6	36.0
O=C(Nc1ncc([N+](=O)[O-])s1)c1ccc2c(c1)OCO2	-1.5	53.3	57.0*	34.0	34.5	17.5	58.8*
CC(c1ccccc1)n1c(-c2ccc(Cl)cc2)n[nH]c1=S (stereo not drawn)	-0.3	-8.9	55.4*	1.6	25.2	18.2	26.9
CC[n+]1c(/C=C/N(C)c2ccccc2)n(-c2ccccc2)c2ccc(-c3nc4ccccc4s3)cc21	-2.6	34.7	79.8*	36.6	29.4	98.8*	65.2*
CC(C)c1nnc(NC(=O)CCS(=O)(=O)Cc2ccccc2)s1	-1.0	-11.4	-5.9	-25.9	9.5	-3.5	x
CC(C)COC(=O)N1C[C@H](O)C[C@H]1C(=O)Nc1ccc(Cl)cc1	-2.6	5.1	-4.2	5.8	-11.3	-2.4	x
COc1cc2nc(C3CCC3)nc(N3CCN(c4ccccc4OC)CC3)c2cc1OC	6.8	36.9	53.4*	30.1	39.5	u	43.8*
CCN1CCN(c2c(Cl)cccc2NC(=O)c2ccc3c(c2)OCCO3)CC1	-19.7	x	16.3	27.8	9.9	-11.9	x
Oc1c(C(Nc2cccc(C(F)(F)F)c2)c2ccncc2)ccc2cccnc12 (stereo not drawn)	3.3	103.8*	58.6*	28.9	18.4	60.2*	56.2*
O=C(N/N=C/c1ccc([N+](=O)[O-])s1)c1ccccc1Br	2.0	4.9	76.7*	-4.6	18.2	9.1	64.3*
CC(C)(C#CCN1CCCCC1)OCCOC(c1ccccc1)c1ccccc1	-5.1	-10.0	32.0	15.6	28.1	0.0	x
CC(=O)n1cc(CO)c2ccccc21	-1.3	-25.2	2.3	-12.6	-2.1	1.2	x
O=C(Nc1cccc(Cl)c1)ON=C1c2ccccc2-c2ccccc21	1.5	-4.5	61.8*	17.0	7.6	0.8	45.8*
Nc1nc(NCCOCCO)nc(Nc2cccc(F)c2)c1[N+](=O)[O-]	1.8	-9.1	5.5	-1.4	11.9	4.8	x
Cc1cc(C(=O)Nc2ccc(Nc3ccccc3)cc2)ccc1[N+](=O)[O-]	-2.3	-19.6	-2.2	-13.4	-3.6	0.7	x
SMILES	V-ATPase pHluor	PfHsp90 yeast 2	tim23-1 inh	tim10-1 inh	TIM10 inh	SKKanGAS inh	tim23-1 confirm
COc1ccc(NC(=O)CN(C)CC(=O)Nc2sc3c(c2C#N)CCC3)cc1	0.3	7.2	16.5	9.3	10.6	x	x
COc1cccc(/C=C2\Oc3cc(OC(=O)N4CCOCC4)ccc3C2=O)c1	3.9	-8.8	21.8	24.7	13.7	0.1	x
CC(C)(C)n1nc(Cc2cccc3ccccc23)c2c(N)ncnc21	18.6	-14.3	62.1*	28.2	22.0	12.8	62.4*
COc1ccc(-c2sc3ccccc3c2-c2ccc(OCCN(C)C)cc2)cc1	3.3	40.6	2.7	14.1	-11.2	x	x
COc1cccc2sc3cc(NCc4ccc5c(c4)OCO5)ccc3c(=O)c12	-3.8	0.4	67.8*	-32.7	16.7	x	56.1*
O=C(CN(CC1CCCO1)C(=O)CNS(=O)(=O)c1ccc(F)cc1)NCCc1ccccc1 (stereo not drawn)	-2.0	20.8	14.0	1.8	-3.5	23.2	x
Nc1ccc(C(=O)Nc2nc3ccccc3s2)cc1	4.2	25.1	50.6*	2.5	11.5	-0.5	44.3*
O=C(Nc1ccc(NC(=O)c2cccs2)c(Cl)c1)c1cccs1	1.9	9.5	50.5*	8.4	28.1	-2.2	64.7*
O=C(Nc1nc2ccccc2n1Cc1ccc(Cl)cc1)c1ccco1	1.6	6.0	6.2	-18.0	-6.0	-9.3	x
CCCn1c(SCC(=O)NC2CCCC2)nnc1-c1cccnc1	-1.0	-40.8	2.0	-9.4	4.5	-2.3	x
Cc1ccc(C(=O)/C=C/c2ccccc2)o1	1.2	36.7	27.7	23.6	11.7	-2.6	x
CCOc1ccc(-c2cccc(NC(=O)c3ccco3)c2)nn1	1.1	-17.5	54.1*	12.9	-24.5	38.6	14.4
CCCC(=O)Oc1c(S(=O)(=O)c2ccc(C)cc2)c(C)nn1C(C)(C)C	-1.9	2.9	42.3	12.1	13.2	-1.9	x
CC1=NN(c2ccccc2)C(=O)/C1=C/c1cccs1	10.2	23.5	56.9*	7.1	20.9	4.9	52.1*
Cc1cccc(/C=N/NC(=O)c2cc(C)nc3ccccc23)n1	3.6	5.2	5.4	-16.7	0.7	0.2	x
O=C(c1cccnc1)C1Cc2ccccc2C1=O (stereo not drawn)	-0.7	28.8	53.7*	1.5	13.2	-2.6	52.5*
CN(C)CCOc1ccc(-c2c(-c3ccsc3)sc3ccccc23)cc1	-4.8	23.7	76.4*	25.1	13.6	x	56.9*
Cc1cccc(/N=C/c2c(O)ccc3oc4c(c23)CCCC4)n1	1.6	-5.5	70.1*	36.7	36.7	6.7	74.5*
O=C(CCc1nnc2n(Cc3ccc(F)cc3)c(=O)c3ccccc3n12)N1CCN(c2ccccn2)CC1	6.8	-8.9	20.9	35.1	19.1	16.2	x
Cc1cccc(NC(=S)NC(=O)c2ccco2)c1C	1.0	0.5	55.8*	31.2	24.9	-2.2	17.4
COc1ccccc1C(=O)NC(=O)CSc1ccc(C)c(C)c1	0.1	-13.4	47.6	20.3	17.4	x	x
